# From publication PMC7862700, “An all-to-all approach to the identification of sequence-specific readers for epigenetic DNA modifications on cytosine”
# Columns and labels:
# Experiment in all cases: DAPPL (digital affinity profiling via proximity ligation, sequencing); 10 mM Tris-HCl pH 7.5, 50 mM NaCl, 1 mM DTT, 4% glycerol, room temperature, 30 min; GST-TFs on glutathione beads, 16-mer random dsDNA library, 0.1% formaldehyde crosslink after washing; high values mean tight binding
# Details in all cases: protein: recombinant; tags: N-terminal GST; dsDNA, one strand shown
# FLI1 = molecular target: T1, FLI1 (Homo sapiens, UniProt Q01543 1-452)
# T1 sequence: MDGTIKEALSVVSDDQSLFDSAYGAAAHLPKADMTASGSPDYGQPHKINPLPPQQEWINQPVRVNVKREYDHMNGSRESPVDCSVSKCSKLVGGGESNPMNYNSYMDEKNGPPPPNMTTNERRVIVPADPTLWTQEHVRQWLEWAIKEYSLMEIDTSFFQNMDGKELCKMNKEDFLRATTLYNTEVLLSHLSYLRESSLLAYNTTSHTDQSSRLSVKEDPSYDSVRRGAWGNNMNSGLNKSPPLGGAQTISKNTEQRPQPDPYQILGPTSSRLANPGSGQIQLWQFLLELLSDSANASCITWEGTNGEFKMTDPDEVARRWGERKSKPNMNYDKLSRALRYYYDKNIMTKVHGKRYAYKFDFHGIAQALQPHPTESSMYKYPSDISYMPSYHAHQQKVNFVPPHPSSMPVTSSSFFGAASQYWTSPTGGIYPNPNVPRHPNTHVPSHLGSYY
# Method in brief: (§1)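 Human transcription factors carrying a GST fusion were produced in yeast, bound to glutathione beads, tagged with DNA barcodes and pooled together with a tag-only sample. Each pool was held with 200 nmole of a random double-stranded 16-mer DNA library in Tris/NaCl/DTT/glycerol buffer for 30 min at room temperature, then washed, crosslinked in 0.1% formaldehyde, proximity-ligated with BsaI/T4 ligase (1 h, 37 °C), PCR-amplified and sequenced on an Illumina NextSeq500. Binding signal is the read frequency of each hexamer for a given factor divided by its frequency in the tag-only sample.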
# ELK1 = molecular target: T2, ELK1 (Homo sapiens, UniProt P19419 1-428)
# T2 sequence: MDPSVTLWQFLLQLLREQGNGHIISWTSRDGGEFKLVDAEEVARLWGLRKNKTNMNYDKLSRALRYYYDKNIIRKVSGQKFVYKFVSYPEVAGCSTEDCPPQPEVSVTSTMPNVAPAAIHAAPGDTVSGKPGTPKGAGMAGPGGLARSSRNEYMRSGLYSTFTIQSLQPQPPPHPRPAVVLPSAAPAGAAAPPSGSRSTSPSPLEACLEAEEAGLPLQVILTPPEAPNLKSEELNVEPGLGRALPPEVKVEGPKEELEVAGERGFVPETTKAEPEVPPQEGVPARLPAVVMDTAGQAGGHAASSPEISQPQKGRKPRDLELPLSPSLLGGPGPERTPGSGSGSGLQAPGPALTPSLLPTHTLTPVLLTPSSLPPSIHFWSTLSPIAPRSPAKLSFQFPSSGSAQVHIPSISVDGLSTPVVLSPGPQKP
# Method in brief: as §1
# GABPA = molecular target: T3, GABPA (Homo sapiens, UniProt Q06546 1-454)
# T3 sequence: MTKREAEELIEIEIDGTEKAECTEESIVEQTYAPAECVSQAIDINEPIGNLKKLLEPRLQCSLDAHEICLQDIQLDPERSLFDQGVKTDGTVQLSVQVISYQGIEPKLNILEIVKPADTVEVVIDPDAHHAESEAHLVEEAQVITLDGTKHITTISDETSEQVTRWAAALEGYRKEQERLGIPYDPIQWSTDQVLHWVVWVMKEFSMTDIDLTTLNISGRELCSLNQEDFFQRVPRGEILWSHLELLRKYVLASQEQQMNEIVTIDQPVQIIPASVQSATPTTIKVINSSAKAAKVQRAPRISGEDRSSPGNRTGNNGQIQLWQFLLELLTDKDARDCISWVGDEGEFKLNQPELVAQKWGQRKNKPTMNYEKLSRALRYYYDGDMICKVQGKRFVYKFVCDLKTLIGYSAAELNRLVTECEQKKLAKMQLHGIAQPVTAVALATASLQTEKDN
# Method in brief: as §1
# ERG = molecular target: T4, ERG (Homo sapiens, UniProt P11308 1-479)
# T4 sequence: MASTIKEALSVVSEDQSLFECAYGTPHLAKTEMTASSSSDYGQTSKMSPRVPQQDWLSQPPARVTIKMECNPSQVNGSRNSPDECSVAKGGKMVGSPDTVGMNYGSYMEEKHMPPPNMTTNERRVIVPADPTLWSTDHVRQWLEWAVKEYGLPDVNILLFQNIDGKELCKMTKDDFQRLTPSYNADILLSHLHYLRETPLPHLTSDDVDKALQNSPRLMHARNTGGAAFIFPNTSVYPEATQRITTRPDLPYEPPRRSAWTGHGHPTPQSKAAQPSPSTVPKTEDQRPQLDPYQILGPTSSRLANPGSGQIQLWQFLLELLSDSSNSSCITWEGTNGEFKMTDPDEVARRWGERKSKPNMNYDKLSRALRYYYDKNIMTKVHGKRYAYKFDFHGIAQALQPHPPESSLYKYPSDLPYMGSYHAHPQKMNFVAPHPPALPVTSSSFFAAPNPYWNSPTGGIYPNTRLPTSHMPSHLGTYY
# Method in brief: as §1
# ELF1 = ELF1 (Homo sapiens, UniProt P32519 1-619)
# ELF1, sequence (P32519 whole entry): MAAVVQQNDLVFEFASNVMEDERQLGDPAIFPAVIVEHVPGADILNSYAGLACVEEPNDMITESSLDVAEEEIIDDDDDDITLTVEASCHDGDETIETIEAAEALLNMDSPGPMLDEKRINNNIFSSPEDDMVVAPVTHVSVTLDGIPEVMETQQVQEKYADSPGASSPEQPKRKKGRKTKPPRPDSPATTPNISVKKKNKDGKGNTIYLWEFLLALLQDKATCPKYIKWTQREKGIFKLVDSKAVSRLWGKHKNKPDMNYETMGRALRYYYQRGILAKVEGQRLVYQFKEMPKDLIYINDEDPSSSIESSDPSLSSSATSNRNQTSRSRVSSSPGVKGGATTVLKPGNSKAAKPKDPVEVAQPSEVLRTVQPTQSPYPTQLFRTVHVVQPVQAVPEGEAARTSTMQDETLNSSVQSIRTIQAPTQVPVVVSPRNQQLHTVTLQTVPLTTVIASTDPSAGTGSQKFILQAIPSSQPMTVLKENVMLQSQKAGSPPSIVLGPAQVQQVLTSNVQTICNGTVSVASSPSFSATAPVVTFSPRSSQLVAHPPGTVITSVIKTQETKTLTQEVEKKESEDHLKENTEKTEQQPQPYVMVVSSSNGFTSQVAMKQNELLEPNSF
# Method in brief: as §1
# EHF = molecular target: T5, EHF (Homo sapiens, UniProt Q9NZC4 1-300)
# T5 sequence: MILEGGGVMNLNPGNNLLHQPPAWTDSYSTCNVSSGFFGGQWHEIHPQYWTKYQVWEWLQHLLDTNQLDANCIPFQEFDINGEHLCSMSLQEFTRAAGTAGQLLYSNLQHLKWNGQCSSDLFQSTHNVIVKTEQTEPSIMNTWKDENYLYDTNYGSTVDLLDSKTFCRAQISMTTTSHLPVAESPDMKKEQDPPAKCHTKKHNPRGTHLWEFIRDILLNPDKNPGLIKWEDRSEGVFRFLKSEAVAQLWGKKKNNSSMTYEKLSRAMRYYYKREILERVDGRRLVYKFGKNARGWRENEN
# Method in brief: as §1
# SPI1 = SPI1 (Homo sapiens, UniProt P17947 1-270)
# Method in brief: as §1
# SPIB = SPIB (Homo sapiens, UniProt Q01892 1-262)
# SPIB, sequence (Q01892 whole entry): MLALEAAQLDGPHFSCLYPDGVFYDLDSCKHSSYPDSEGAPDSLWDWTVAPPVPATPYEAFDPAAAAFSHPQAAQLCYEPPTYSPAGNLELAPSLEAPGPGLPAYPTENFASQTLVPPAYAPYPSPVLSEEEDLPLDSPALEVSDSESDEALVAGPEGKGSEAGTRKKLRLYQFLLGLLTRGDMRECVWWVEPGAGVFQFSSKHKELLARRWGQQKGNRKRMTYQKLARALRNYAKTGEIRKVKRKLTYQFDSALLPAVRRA
# Method in brief: as §1
# ELK3 = molecular target: T6, ELK3 (Homo sapiens, UniProt P41970 1-407)
# T6 sequence: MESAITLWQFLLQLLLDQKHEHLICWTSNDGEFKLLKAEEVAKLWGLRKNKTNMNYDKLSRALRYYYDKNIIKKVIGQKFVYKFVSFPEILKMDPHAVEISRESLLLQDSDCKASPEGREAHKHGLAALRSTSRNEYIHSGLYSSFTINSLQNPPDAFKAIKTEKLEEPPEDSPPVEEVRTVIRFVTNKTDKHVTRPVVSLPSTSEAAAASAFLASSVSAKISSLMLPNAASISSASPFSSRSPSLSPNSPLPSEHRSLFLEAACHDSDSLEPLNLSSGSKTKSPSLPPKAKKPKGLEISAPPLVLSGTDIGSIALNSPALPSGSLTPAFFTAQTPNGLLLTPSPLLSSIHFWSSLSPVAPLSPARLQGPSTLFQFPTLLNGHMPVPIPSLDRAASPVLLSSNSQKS
# Method in brief: as §1
Sequence,binding signal (FLI1),binding signal (ELK1),binding signal (GABPA),binding signal (ERG),binding signal (ELF1),binding signal (EHF),binding signal (SPI1),binding signal (SPIB),binding signal (ELK3)
TCGATT,"1.12 fold enrichment (6-mer frequency, TF over GST control)","1.11 fold enrichment (6-mer frequency, TF over GST control)","1.13 fold enrichment (6-mer frequency, TF over GST control)","1.12 fold enrichment (6-mer frequency, TF over GST control)","1.12 fold enrichment (6-mer frequency, TF over GST control)","1.05 fold enrichment (6-mer frequency, TF over GST control)","1.08 fold enrichment (6-mer frequency, TF over GST control)","1.15 fold enrichment (6-mer frequency, TF over GST control)","1.06 fold enrichment (6-mer frequency, TF over GST control)"
GATCCT,"1.28 fold enrichment (6-mer frequency, TF over GST control)","1.2 fold enrichment (6-mer frequency, TF over GST control)","1.3 fold enrichment (6-mer frequency, TF over GST control)","1.38 fold enrichment (6-mer frequency, TF over GST control)","1.26 fold enrichment (6-mer frequency, TF over GST control)","1.28 fold enrichment (6-mer frequency, TF over GST control)","1.24 fold enrichment (6-mer frequency, TF over GST control)","1.33 fold enrichment (6-mer frequency, TF over GST control)","1.31 fold enrichment (6-mer frequency, TF over GST control)"
TCTTGC,"1.29 fold enrichment (6-mer frequency, TF over GST control)","1.33 fold enrichment (6-mer frequency, TF over GST control)","1.28 fold enrichment (6-mer frequency, TF over GST control)","1.24 fold enrichment (6-mer frequency, TF over GST control)","1.41 fold enrichment (6-mer frequency, TF over GST control)","1.31 fold enrichment (6-mer frequency, TF over GST control)","1.28 fold enrichment (6-mer frequency, TF over GST control)","1.33 fold enrichment (6-mer frequency, TF over GST control)","1.55 fold enrichment (6-mer frequency, TF over GST control)"
TATGAT,"1.21 fold enrichment (6-mer frequency, TF over GST control)","1.18 fold enrichment (6-mer frequency, TF over GST control)","1.22 fold enrichment (6-mer frequency, TF over GST control)","1.2 fold enrichment (6-mer frequency, TF over GST control)","1.24 fold enrichment (6-mer frequency, TF over GST control)","1.27 fold enrichment (6-mer frequency, TF over GST control)","1.18 fold enrichment (6-mer frequency, TF over GST control)","1.23 fold enrichment (6-mer frequency, TF over GST control)","1.23 fold enrichment (6-mer frequency, TF over GST control)"
